CRE-bla Fsk = Cell signaling CRE-BLA (Fsk stim). CHO CRE-bla reporter (cAMP response element driving beta-lactamase), forskolin EC10, beta-lactamase ratio. Potency, µM (highest dose often 38.2 µM), for inactives: top-dose activity change, negative = inhibition, most hits filed as activators. 71,000 tested, 2.5% active. AID 662, 2007; active = well fitted activation curve with a large enough effect in the signal ratio, with a control signal flat, not every such curve was filed as active; inconclusive = small, poorly fitted or top-dose-only effect, or effect the other way, or a change in a side signal; the % refers to the signal ratio; note: % of control where 0% means no effect
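Titrated compounds plus EC10 NKH 477 on CHO CRE-bla cells, 3 h, 37 °C. CCF4, 2 h RT. Ratio 460/530 nm → AC50.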
Hsp90 Hop PPI = qHTS Assay for Disrupters of an Hsp90 Co-Chaperone Interaction; AlphaScreen TPR2A-His6 binding biotin-Hsp90 C-terminal peptide; Potency, µM (series often up to 57 µM), for the others: at the highest dose activity change, negative = inhibition; 71,000 tested, 0.44% active; Hsp90 C-terminal peptide / TPR2A (Hop) interaction, human; active = well fitted curve in either direction with a large enough effect; inconclusive = small, poorly fitted or top-dose-only effect, or another doubt; note: % is set by controls: 0 for no effect and ±100 for the full control effect
IkB sig inh = IkB Signaling | ABC-DLBCL IkBa-CBG/CBR dual luciferase ratio, 4 h; response scale: scaled: untreated 0%, proteasome inhibitor 100% | Potency, µM (top dose mostly 57.1 µM), without a hit: top-dose IkBa stabilization activation | 110,000 tested, 0.04% active | AID 445, 2006; active = well fitted curve in the direction sought with a large enough effect in the signal ratio, not every such curve was filed as active; inconclusive = small, poorly fitted or top-dose-only effect, or a change in a side signal; the % refers to the signal ratio;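 note: the direction sought is a rising ratio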
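Curves were fitted separately to fusion (green), unfused (red) and ratio luminescence, then classed by r2, magnitude and activity. Cells: OCI-Ly3, 4 h compound plus doxycycline at 37C; 10 uM MG-132 defined full response.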
Tau fil binding = qHTS Assay for Tau Filament Binding; recombinant tau filaments, thioflavin S fluorescence, 15 h; filaments grown with octadecylsulfate alongside compound; 71,000 tested, 2% active; AID 596, 2007; Potency, µM (highest dose often 57.1 µM), for inactives: at the top dose activity change, negative = inhibition;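 note: % is set by controls: 0 for no effect and ±100 for the full control effect; actives lower thioflavin S fluorescence by blocking filaments or displacing dye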
Target sequence (P10636 whole entry, looked up): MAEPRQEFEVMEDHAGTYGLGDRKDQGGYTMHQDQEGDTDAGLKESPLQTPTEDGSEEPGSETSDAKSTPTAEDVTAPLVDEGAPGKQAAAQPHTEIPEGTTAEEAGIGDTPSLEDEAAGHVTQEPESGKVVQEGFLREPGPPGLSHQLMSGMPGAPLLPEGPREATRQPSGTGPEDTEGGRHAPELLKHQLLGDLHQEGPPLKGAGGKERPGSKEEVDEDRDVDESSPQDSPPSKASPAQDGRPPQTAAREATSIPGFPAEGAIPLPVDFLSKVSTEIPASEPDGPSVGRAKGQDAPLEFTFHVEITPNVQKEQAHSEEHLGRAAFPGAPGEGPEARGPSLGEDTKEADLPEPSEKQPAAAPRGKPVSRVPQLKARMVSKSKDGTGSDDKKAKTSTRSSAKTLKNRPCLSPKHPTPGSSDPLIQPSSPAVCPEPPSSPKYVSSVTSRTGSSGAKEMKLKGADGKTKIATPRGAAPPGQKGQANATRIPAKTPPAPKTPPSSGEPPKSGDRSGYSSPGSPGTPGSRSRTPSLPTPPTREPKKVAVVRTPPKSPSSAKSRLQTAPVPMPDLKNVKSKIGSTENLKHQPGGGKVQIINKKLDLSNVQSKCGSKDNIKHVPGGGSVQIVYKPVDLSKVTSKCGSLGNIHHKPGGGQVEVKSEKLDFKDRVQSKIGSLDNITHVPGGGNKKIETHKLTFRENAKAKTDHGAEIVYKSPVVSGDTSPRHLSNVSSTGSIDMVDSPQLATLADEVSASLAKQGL
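Assay mix: 1 uM His-tagged tau, 30 uM sodium octadecylsulfate, thioflavine S dye in HEPES/NaCl/DTT buffer. Compound is added prior to the inducer. Fluorescence after 15 h at 37 C.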
ALOX15 inhib = qHTS Assay for Inhibitors of 15-hLO (15-human lipoxygenase); purified 15hLO-1, xylenol orange hydroperoxide absorbance; 74,000 tested, 1.4% active; Potency, µM (top dose mostly 57.1 µM), without a hit: at the highest dose activity change, negative = inhibition, usual class: inhibitors; Polyunsaturated fatty acid lipoxygenase ALOX15 (Homo sapiens), P16050; AID 887, 2007; note: % is set by controls: 0 for no effect and ±100 for the full control effect; nearly all actives have a fitted effect of over 55% in size
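40 nM 15hLO-1 + cpd, 15 min RT; start w/ 50 uM AA (final), 6 min RT; stop/detect w/ 200 uM XO + 300 uM Fe(II) in 50 mM H2SO4, 30 min; A573/A405. Buffer 25 mM Hepes pH 7.5, 0.01% Triton X-100. No-enzyme wells as negative control.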
* marks the source's active call; other numbers are inactive results; ! = a repeat was not active; [ ] = remark or other dose. Compounds with a hit are over-represented: about 3.6% of the library has one in this group of screens. Unless noted, calls come from the whole dose curve; as a rule, active = well fitted curve in the direction sought with a large enough effect; inconclusive = small, poorly fitted or top-dose-only effect, or another doubt; inactive = no such curve, though single readings can be large; an effect the other way counts as inactive or inconclusive. Potency is the fitted concentration of half-maximal effect.

How did Cc1c(C(=O)N2CCC3(CC2)OCCO3)oc2ccccc12 do in these assays?
CRE-bla Fsk: -9%; Hsp90 Hop PPI: -3%; IkB sig inh: 1%; Tau fil binding: 5%; ALOX15 inhib: 1%

How did CN(C)[C@@H]1C(=O)C(C(N)=O)=C(O)[C@]2(O)C(=O)C3=C(O)c4c(O)cccc4[C@](C)(O)[C@H]3C[C@@H]12 do in these assays?
CRE-bla Fsk: 1%[7.6 µM]; Hsp90 Hop PPI: -7%[11 µM]; IkB sig inh: 0%[11.4 µM]; Tau fil binding: -4%[11.4 µM]; ALOX15 inhib: inconclusive

What do the screens show for `CC(=O)C1=C(O)[C@@H]2[C@@H]3c4c[nH]c5cccc(c45)C[C@@H]3C(C)(C)N2C1=O`?
CRE-bla Fsk: 1.3µM*; Hsp90 Hop PPI: -9%; IkB sig inh: 1%; Tau fil binding: inconclusive; ALOX15 inhib: inconclusive

How did O=C1C=CC(=O)c2c(O)cccc21 do in these assays?
ALOX15 inhib: 2µM*

How did c1ccc2c(c1)Nc1ccccc1S2 do in these assays?
CRE-bla Fsk: -14%; Hsp90 Hop PPI: -19%; IkB sig inh: 11%; Tau fil binding: -18%; ALOX15 inhib: 6.3µM*

What do the screens show for `CN1CCN(C(=O)COc2ccc3ccccc3c2Br)CC1`?
CRE-bla Fsk: 2.5µM*; Hsp90 Hop PPI: 2.5µM*; IkB sig inh: -3%; Tau fil binding: 16µM*; ALOX15 inhib: -6%

What do the screens show for `O=C(O)c1cccc(Cl)c1`?
CRE-bla Fsk: -7%; Hsp90 Hop PPI: 3%; IkB sig inh: -1%; Tau fil binding: 18%; ALOX15 inhib: -4%

What do the screens show for `N#CC(C#N)=Cc1cc(O)c(O)c(O)c1`?
CRE-bla Fsk: -4%; Hsp90 Hop PPI: 7.9µM*; IkB sig inh: 2%; Tau fil binding: 10%; ALOX15 inhib: 7.9µM*

How did Cc1cc(N=Nc2ccccc2C)ccc1N do in these assays?
CRE-bla Fsk: -14%; Hsp90 Hop PPI: inconclusive; IkB sig inh: 6%; Tau fil binding: 7.9µM*; ALOX15 inhib: -8%

How did O=C(O)c1cc[c]([Hg][Cl])cc1 do in these assays?
CRE-bla Fsk: -15%; Hsp90 Hop PPI: -5%; IkB sig inh: inconclusive; Tau fil binding: -6%; ALOX15 inhib: 1.6µM*

Results for CC[C@]1(OC(=O)CN)C(=O)OCc2c1cc1n(c2=O)Cc2cc3ccccc3nc2-1 ?
CRE-bla Fsk: 0.1µM*; Hsp90 Hop PPI: -3%[11 µM]; IkB sig inh: inconclusive; Tau fil binding: -9%[11.4 µM]; ALOX15 inhib: 11%[11.4 µM]

How did CC(=O)[O-].CC(=O)[O-].O.O.[Cd+2] do in these assays?
CRE-bla Fsk: inconclusive; Hsp90 Hop PPI: -3%; IkB sig inh: 5µM*; Tau fil binding: 7%

Results for C[C@@]12CC[C@H]3[C@@H](CCC4=C(O)C(=O)CC[C@]43C)[C@H]1CCC2=O ?
CRE-bla Fsk: -1%; Hsp90 Hop PPI: -11%; IkB sig inh: 0%; Tau fil binding: -3%; ALOX15 inhib: -15%

Results for O=C1c2ccccc2C(=O)c2ccccc21 ?
ALOX15 inhib: 6%

Results for NC[C@@H](CC(=O)O)c1ccc(Cl)cc1 ?
CRE-bla Fsk: -8%; Hsp90 Hop PPI: -2%; IkB sig inh: 3.2µM*!; Tau fil binding: inconclusive; ALOX15 inhib: -5%[25.6 µM]

Results for CCCCCCCCC(=O)NCc1ccc(O)c(OC)c1 ?
CRE-bla Fsk: -8%; Hsp90 Hop PPI: -3%; IkB sig inh: 4%; Tau fil binding: -5%; ALOX15 inhib: 25µM*!

What do the screens show for `C[C@]1(C(=O)O)[C@@H]2CC[C@@H](O2)[C@@]1(C)C(=O)O`?
CRE-bla Fsk: inconclusive; Hsp90 Hop PPI: -10%; IkB sig inh: inconclusive; Tau fil binding: 2%; ALOX15 inhib: 13%

What do the screens show for `O=C1CN=C(c2cccs2)c2c(sc3c2CCCC3)N1`?
CRE-bla Fsk: 7%; Hsp90 Hop PPI: -8%; IkB sig inh: 1%; Tau fil binding: -8%; ALOX15 inhib: 16µM*

What do the screens show for `CC[C@H](CO)NC(=O)[C@@H]1C=C2c3cccc4[nH]cc(c34)C[C@@H]2N(C)C1`?
CRE-bla Fsk: -10%; Hsp90 Hop PPI: -12%; IkB sig inh: 2%; Tau fil binding: 20%; ALOX15 inhib: 7%

Results for Cc1cc(Cl)ccc1OCC(=O)N1CCN(C)CC1 ?
CRE-bla Fsk: 2%; Hsp90 Hop PPI: 0%; IkB sig inh: 3%; Tau fil binding: 4%; ALOX15 inhib: 2%

Results for O=C(O)[C@H]1CCN1 ?
CRE-bla Fsk: -4%; Hsp90 Hop PPI: -2%; IkB sig inh: 4%; Tau fil binding: -2%; ALOX15 inhib: 9%

What do the screens show for `CCNC(=O)[C@@H]1O[C@@H](n2cnc3c(N)ncnc32)[C@@H](O)[C@H]1O`?
CRE-bla Fsk: -11%; Hsp90 Hop PPI: -9%; IkB sig inh: inconclusive; Tau fil binding: 6%; ALOX15 inhib: 4%

How did [O]=[Cr](=[O])([OH])[O][Cr](=[O])(=[O])[OH] do in these assays?
CRE-bla Fsk: inconclusive; Hsp90 Hop PPI: inconclusive; IkB sig inh: 6%; Tau fil binding: 1.3µM*!; ALOX15 inhib: 0%

How did Oc1ccc2c3c1O[C@@H]1c4[nH]c5c(c4C[C@@]4(O)[C@@H](C2)N(CC2CC2)CC[C@]314)C[C@]1(O)[C@@H]2Cc3ccc(O)c4c3[C@@]1(CCN2CC1CC1)[C@H]5O4 do in these assays?
CRE-bla Fsk: -3%; Hsp90 Hop PPI: inconclusive; IkB sig inh: 5%; Tau fil binding: 2%; ALOX15 inhib: -1%

What do the screens show for `NC(=O)CI`?
CRE-bla Fsk: -9%; Hsp90 Hop PPI: -2%; IkB sig inh: 2%; Tau fil binding: -2%; ALOX15 inhib: 32µM*

How did Cc1ccc(NC(=[OH+])c2cc3ccccc3cc2O)c(C)c1.Cc1ccc(NC(=[OH+])c2cc3ccccc3cc2O)c(C)c1.[Ni] do in these assays?
CRE-bla Fsk: 2%[7.6 µM]; Hsp90 Hop PPI: -9%[11 µM]; IkB sig inh: inconclusive; Tau fil binding: -10%[11.4 µM]; ALOX15 inhib: 4µM*

Results for O=C(O)COc1ccccc1 ?
CRE-bla Fsk: -6%; Hsp90 Hop PPI: -4%; IkB sig inh: 1%; Tau fil binding: -2%; ALOX15 inhib: inconclusive

What do the screens show for `CC1=C(O)C(=O)C=C2C1=CC=C1[C@]2(C)CC[C@@]2(C)C3C[C@](C)(C(=O)O)CC[C@@]3(C)CC[C@@]12C` (stereo partly drawn)?
ALOX15 inhib: 4µM*

How did CC(C)CCOC(=O)c1c(N)n(CC2CCCO2)c2nc3ccccc3nc12 (stereo not drawn) do in these assays?
CRE-bla Fsk: inconclusive; Hsp90 Hop PPI: inconclusive; IkB sig inh: inconclusive; Tau fil binding: 3%; ALOX15 inhib: -6%

What do the screens show for `O=S(=O)(O)F`?
CRE-bla Fsk: -10%; Hsp90 Hop PPI: inconclusive; IkB sig inh: -2%; Tau fil binding: 2%; ALOX15 inhib: -22%

Assay outcomes: PubChem, National Center for Advancing Translational Sciences (NCATS)
